Compounds without any hit were thinned out: in the full panel of roughly 83,000, 20% have a hit.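 Step 1: grow cells in 96-well plates. Step 2: add test compound at a single concentration. Step 3: incubate 48 h. Step 4: record percent growth.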 Unmarked numbers belong to inactive results. Activity calls are given as the source filed them. The calls were made as follows: active = growth percent below 10; inactive = the rest.
Key:
Experiment in all cases: NCI-60 one-dose screen, 48 h (100 = growth as untreated, 0 = no growth, -100 = all killed)
Conditions in all cases: 10 µM unless noted
[1] = test system: T-47D breast
[2] = test system: BT-549 breast
[3] = test system: MDA-MB-435 melanoma
[4] = test system: SW-620 colon
[5] = test system: MCF7 breast
[6] = test system: HCT-116 colon
[7] = test system: HCC-2998 colon
[8] = test system: KM12 colon

| Compound | growth [1] | growth [2] | growth [3] | growth [4] | growth [5] | growth [6] | growth [7] | growth [8] |
| --- | --- | --- | --- | --- | --- | --- | --- | --- |
| CC(=O)CC(=O)SC1=NCCS1 | 104% | 116% | 106% | 97.7% | 108% | 116% | 112% | 102% |
| Cc1ncc(C(=O)Nc2ccc(CN3CCN(C)CC3)c(C(F)(F)F)c2)cc1C#Cc1c(N)ncc2ccc(C#N)cc12 | 48.9% | 51.4% | 7.01% (active) | 34.1% | 29.5% | 14.5% | 58.4% | 9.43% (active) |
| N#C/C(C(=O)c1ccccc1)=C1/C(=O)Nc2ccccc21 | 97.1% | 48.3% | 97.6% | 95.9% | 89.1% | -50.4% (active) | 112% | 100% |
| COc1ncc(-c2ccc3nc(N)n(-c4ccccc4C(F)(F)F)c(=O)c3c2)cc1S(=O)(=O)Nc1ccc(F)cc1F | 30.3% | 49.1% | 31.2% | 34.2% | 43.7% | 32.5% | 39.7% | 21.1% |
| CCCSc1nc(N)nc2nc[nH]c12 | 97.6% | 156% | 117% | 113% | 104% | 95.3% | 115% | 114% |
| CC(=O)OC[C@]12CC[C@@H](C(=O)CBr)[C@@H]1[C@H]1CC[C@@H]3[C@@]4(C)CCCNC(C)(C)[C@@H]4CC[C@@]3(C)[C@]1(C)CC2 | -69.9% [100 µM] (active) | -62% [100 µM] (active) | -87.9% [100 µM] (active) | -58% [100 µM] (active) | -54.3% [100 µM] (active) | -71.2% [100 µM] (active) | -83.3% [100 µM] (active) | -78.2% [100 µM] (active) |
| CC1(C)CC[C@]2(C(=O)O)CC[C@]3(C)C(=CC[C@@H]4[C@@]5(C)C/C(=C/c6cccnc6)[C@H](O)C(C)(C)[C@@H]5CC[C@]43C)[C@@H]2C1 | 15.1% [100 µM] | 0.607% [100 µM] (active) | 7.02% [100 µM] (active) | 13.3% [100 µM] | 3.95% [100 µM] (active) | -33.4% [100 µM] (active) | -37.5% [100 µM] (active) | -38.1% [100 µM] (active) |
| Brc1ccc(-c2nnc3c4[nH]ccc4ncn23)cc1 | 57.6% | 94.3% | 97.8% | 94% | 75.8% | 86.4% | 96.6% | 73.4% |
| O=C1CC(c2ccc3c(c2)OCO3)Nc2ccccc21 (stereo not given) | 27.5% | 42.2% | -22.6% (active) | 19.2% | 15.9% | 17% | 35.3% | 17.1% |
| Cn1cc(-c2nnc(-c3cn(C)c4ncc(Br)cc34)o2)c2ccccc21 | 62% | 95.2% | 27.4% | 83.6% | 44.7% | 98% | 95.9% | 56.3% |
| CCOc1ccc(S(=O)(=O)Nc2ccc3c(c2)N(S(=O)(=O)CC)CCC3)cc1 | 68.1% | 95.2% | 78.8% | 68.3% | 44.9% | 90.8% | 78.2% | 77% |
| NC(=O)c1c(NC(=O)COC(=O)Cc2ccccc2F)sc2c1CCC2 | 88.8% | 106% | 105% | 97.4% | 88.8% | 114% | 114% | 105% |
| Cc1ccc(C2=C/C(=C/c3ccc(Br)cc3)C(=O)N2CCc2ccc(S(N)(=O)=O)cc2)cc1 | 75.9% | 98.1% | 101% | 103% | 88.5% | 95.2% | 105% | 100% |
| O=[N+]([O-])c1cc([N+](=O)[O-])c(C(F)(F)F)cc1NN=C(c1ccc(O)cc1)c1ccc(O)cc1 | -6.47% (active) | 132% | 99.1% | 106% | -10.1% (active) | -82.4% (active) | -55.5% (active) | 84% |
| Nc1cccc2c1C(=O)c1cccc(NC(=O)c3ccccc3)c1C2=O | 45.6% | 24.9% | -56.4% (active) | 7.88% (active) | 13.7% | 19.9% | -10.5% (active) | 32.5% |
| C=C(C)[C@@H]1CC[C@]2(C(=O)NCCNCCNCCN)CC[C@]3(C)[C@H](CC[C@@H]4[C@@]5(C)CCC(=O)C(C)(C)[C@@H]5CC[C@]43C)[C@@H]12 | -4.36% [100 µM] (active) | 58.3% [100 µM] | -49.9% [100 µM] (active) | -76.7% [100 µM] (active) | -58% [100 µM] (active) | -80.7% [100 µM] (active) | -90% [100 µM] (active) | -81.9% [100 µM] (active) |
| COc1ccc(C2NC(=O)C(C#N)c3c2sc2c(F)cccc32)cc1 (stereo not given) | 80.2% | 56.4% | -9.11% (active) | 24.4% | 32.7% | 37.5% | 91.5% | 41% |
| COc1ccc(/C=C/C(=C/c2c(O)[nH]c3cc(Br)ccc23)N=O)cc1 | 103% | 106% | 108% | 113% | 104% | 99.7% | 121% | 97.1% |
| C1=C[C@H]2O[C@@H]1c1ccc3[nH]ccc3c12 | 110% | 108% | 0.425% (active) | 73.4% | 96.1% | 97.9% | 86.7% | 79.5% |
| COC(=O)c1cc(O)c2c(c1C(=O)OC)C[C@H]1[C@@H]3CC=C4C[C@@H](O)CC[C@]4(C)[C@H]3CC[C@]21C | 36% | 32.3% | 37.6% | 44.9% | 37.2% | 22% | 41.6% | 36.3% |
| COc1ccc(CC(C#N)c2ccc(Cl)cc2)cc1 (stereo not given) | 98.2% | 74.9% | 0.297% (active) | 49% | 75% | 72.4% | 61.6% | 32.6% |
| N#C/C(C(=O)c1ccccc1)=C1/C(=O)Nc2ccc(Br)cc21 | 90.5% | 99.2% | 102% | 97% | 95.9% | 99.8% | 99.7% | 105% |
| C=CCc1nc2ccccc2s1 | 75.5% | 101% | 116% | 98.9% | 40.6% | 104% | 114% | 107% |
| COc1ccc2nc3cc(Cl)ccc3c(Nc3ccc(O)c(CN4CCCC4)c3)c2c1 | 35.8% | 79.2% | -61.5% (active) | -65.7% (active) | 43.4% | -45% (active) |  | 19.2% |
| CC1(C)CC[C@]2(C(=O)O)CC[C@]3(C)[C@H](CC[C@@H]4[C@@]5(C)CCC(=O)C(C)(C)[C@@H]5CC[C@]43C)[C@H]2[C@H]1OC(=O)C(F)(F)F | -25.2% [100 µM] (active) | -70% [100 µM] (active) | -69.3% [100 µM] (active) | -64.9% [100 µM] (active) | -40.1% [100 µM] (active) | -66.3% [100 µM] (active) | -93.7% [100 µM] (active) | -75.7% [100 µM] (active) |
| CSc1cccc([N+](=O)[O-])c1 | 90.1% | 104% | 100% | 108% | 108% |  | 108% | 113% |
| COc1cc(C)cc2oc3oc(=N)c(C(=O)c4ccccc4)cc3c(=O)c12 | 103% | 97.3% | 102% | 104% | 96.2% | 93.9% | 108% | 104% |
| O=C(NNc1ccc(-c2ccccc2)nn1)c1ccccc1 | 98.8% | 94.6% | 101% | 103% | 92% | 91.3% | 106% | 102% |
| Cc1cc(C)c(S(=O)(=O)/N=c2/n(-c3ccccc3)nc3n2CCN3C2=NCCN2)c(C)c1 | 77.8% | 73.8% | 69.5% | 84.8% | 90.8% | 55.7% | 61.5% | 85.4% |

Reference: PubChem BioAssay (NCI)
